Test results as given in the supplement of paper PMC12494721.
Structures can show the parent of a compound that is named as a salt. A number with no mark means an inactive call.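 Rule for the calls: for the amine columns active = adjusted P below 0.05 in both replicates with a change the same way and a mean fold change under 0.8 or over 1.25; inactive = the rest.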

The molecules below were run on Escherichia coli IAI1 (assay: fold change of Cadaverine concentration vs plate DMSO controls (fold change (ratio)); higher = more amine produced, active = hit call of the paper (significant change in both replicates, either direction)). Details: incubation time: 27 h, anaerobic, 37 °C.
In short: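 In 80 µL wells, cultures of four gut bacterial strains in mGAM started at OD 0.1 before a 1:1 dilution and grew anaerobically at 37 °C for 27 h. Compounds were added to 20 µM final, except sweeteners at 50 µM final. After extraction of whole cultures with cold acetonitrile/methanol plus 0.1% formic acid and centrifugation, amines were measured by LC–triple-quadrupole MS in dynamic MRM mode against external calibration curves, with within-batch drift correction. Values give fold change over DMSO controls on the same plate, averaged across 2 biological replicates.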

Row | SMILES | fold change of Cadaverine concentration
1 | Nc1ccn([C@@H]2CS[C@H](CO)O2)c(=O)n1 [Lamivudine] (20 µM) | 1.02
2 | COc1ccc(CCN(C)CCCC(C#N)(c2ccc(OC)c(OC)c2)C(C)C)cc1OC (stereo unspecified) [Verapamil hydrochloride] (20 µM) | 0.978
3 | CC[C@]12CCCN3CCc4c(n(c5ccccc45)[C@@](O)(C(=O)OC)C1)[C@@H]32 [Vincamine] (20 µM) | 1.02
4 | Cc1noc(NS(=O)(=O)c2ccc(N)cc2)c1C [Sulfisoxazole] (20 µM) | 1.04
5 | O=C1CN(/N=C/c2ccc([N+](=O)[O-])o2)C(=O)N1 [Nitrofurantoin] (20 µM) | 1.81 (active)
6 | C=C[C@H]1CN2CC[C@H]1C[C@@H]2[C@@H](O)c1ccnc2ccc(OC)cc12 [Quinidine hydrochloride monohydrate] (20 µM) | 0.921
7 | O=C1C(CC[S+]([O-])c2ccccc2)C(=O)N(c2ccccc2)N1c1ccccc1 (stereo unspecified) [Sulfinpyrazone] (20 µM) | 0.991
8 | CCCCCCCCNC(C)C(O)c1ccc(SC(C)C)cc1 (stereo unspecified) [Suloctidil] (20 µM) | 0.983
9 | CC(=O)Nc1ccc(O)cc1 [Acetaminophen] (20 µM) | 0.976
10 | CC(C)(c1cc(Br)c(O)c(Br)c1)c1cc(Br)c(O)c(Br)c1 (20 µM) | 0.996
11 | CCn1cc(C(=O)O)c(=O)c2cc(F)c(N3CCN(C)CC3)cc21 [Pefloxacin] (20 µM) | 0.204 (active)
